This is an account of results in PubChem BioAssay AID1347076 (National Center for Advancing Translational Sciences (NCATS), 2019).

Hit rate of the full screen: of about 400,000 compounds, about 13,000 (3.2%) were called active. Not shown: some 18% with an inconclusive outcome. Calls come from the whole dose curve; as a rule, active = well fitted cell-killing curve with a large enough effect; inconclusive = small, poorly fitted or top-dose-only effect, or effect the other way; inactive = flat fitted curve, though single readings scatter. What follows is part of a selection rich in actives, with near analogues and random picks from the rest.
% is set by controls: 0 for no effect and ±100 for the full control effect; potency is the fitted concentration of half-maximal effect.

This assay can be described thus: qHTS assay for MDR1-selective chemotherapeutics: Primary screen using the drug-selected MDR subline cells KB-V1. Note: nearly all actives have a fitted effect of over 60% in size. Conditions: KB-V1 MDR cells viability, CellTiter-Glo, 72 h; series mostly up to 46.1 µM; activity change, negative = cytotoxicity: at the top concentration. The text has this: A prime difficulty in effectively treating cancer is the development of cellular resistance to multiple structurally unrelated anticancer drugs, a phenomenon known as multidrug resistance (MDR). […] Numerous strategies to overcome P-gp-mediated MDR have been explored, including the design of drugs that evade recognition and efflux, and development of inhibitors to block efflux and restore drug accumulation. […] An alternative approach is to exploit resistance by identifying drugs that target MDR cells over the non-resistant parental cells from which they were selected. […] The development of MDR1-selective agents represents a new strategy for resolving multidrug resistance, as it remains a long-standing clinical challenge for cancer chemotherapy.
Our goal is to identify compounds that selectively kill P-gp-expressing MDR cells. We will identify MDR1-selective compounds by comparing toxicity of compounds in the screening library against parental, drug-naive (KB-3-1) adenocarcinoma cells as well as their drug-selected MDR sub-line (KB-V1). The differential toxicity of compounds against these two cell lines will be used to identify MDR1-selective compounds, whose cytotoxicity is potentiated, rather than diminished, by P-gp expression. This assay will be utilized to conduct a quantitative high-throughput screen (qHTS) in collaboration with the NIH Chemical Genomics Center to identify selective agents, and probe hits arising from the screen will be validated using secondary assays and characterized through a well-established follow-up research program. This screen was run against the entire NCGC library collection of about 400,000 compounds.
NIH Molecular Libraries Probe Production Network [MLPCN]
NIH Chemical Genomics Center [NCGC]
PI: Michael Gottesman, National Cancer Institute, NIH
Briefly, 5 microL of media containing either KB-V1 cells (columns 1-2, 4-48) are dispensed into Greiner white, treated solid-bottom 1536-well assay plates (media-only control is added to column 3). Compounds are then transferred via Kalypsys pin tool equipped with 1536-pin array (10 nL slotted pins, V&P Scientific, San Diego, CA). Following addition of compound, the plates are incubated at 37 degrees C for 72 hours. CellTiter-Glo (2.5 µL/well) is then added, and the plates are read in a ViewLux reader (Perkin-Elmer, clear luminescence filter, 1 second exposure, 1x binning) following a 10 minute incubation. All cells are dispensed in DMEM phenol-red free media containing 10% FBS.
Library plates were screened starting from the lowest and proceeding to the highest concentration. Vehicle-only plates, with DMSO being pin-transferred to columns 5-48, will be inserted uniformly at the beginning and the end of each library in order to monitor and record any shifts in the background, which can be affected by reagent dispensers or loss in enzyme activity over time. Screening data will be corrected, normalized, and concentration-effect relationships will be derived by using publicly-available NCGC, NCATS curve fitting algorithms (http://ncgc.nih.gov/pub/openhts).
(In general: qHTS replaces the single test concentration by a dilution series.)
Turning to `OCCC#Cc1ccc(N2C(c3ccsc3)=Cc3ccc(F)cc3C2c2c[nH]c3ccccc23)cc1` (stereo not drawn), the “activity change, negative = cytotoxicity” value was -2.8% (inactive).
Same read-out and setting: the same measure for `C#CCN(C[C@H]1[C@H](OC(=O)NC2CCCC2)[C@H](OC(=O)NC2CCCC2)C[C@H]2C(=O)N(c3ccccc3)C(=O)[C@@H]12)S(=O)(=O)c1ccc(C)cc1`: 11.7% (inactive).
Same read-out and setting: the same measure for `N#Cc1cccc(Nc2c3c(nc4ccccc24)CCCC3)c1`: 0% (inactive).
Turning to `CCNC(=O)C1(C)CCCN(C(=O)c2ccc3ccccc3n2)C1` (stereo not drawn), the “activity change, negative = cytotoxicity” value was 5.07% (inactive).
`COc1ccc(S(=O)(=O)N2CCC(C(=O)NCCC(=O)Nc3ccccc3OC)CC2)cc1`: the “activity change, negative = cytotoxicity” value is 6.15% (inactive).
The same measure, in the same setting: the same measure for `CCN(CC(=O)Nc1ccc(OC)cc1)C(=O)c1ccc(Cl)c(S(=O)(=O)N2CCCC2)c1`: 18.1% (inactive); for `C[C@H]1CN(c2ccc(Br)cc2)C(=O)[C@@H]1CC(=O)Nc1ccc(Br)cc1`: -5.07% (inactive).
Same read-out and setting: then `CC1CCN(c2nc3ccc(C(=O)N4CCN(c5ccccc5)CC4)cc3s2)CC1`, with 0.418% (inactive); and `COc1ccc2nc(N3CCCC(O)C3)c(C#N)cc2c1` (stereo not drawn), with 20.8% (inactive).
Consider `COc1ccccc1N1CC(O)=C(c2nc3ccccc3s2)C1=N`, for which the Potency is 10.3 µM (active).
`Cc1cccc(N=C2NC(=O)/C(=C/c3cn(C)c4ccccc34)S2)c1`: the Potency was 14.6 µM (active).
Consider `c1ccc(-c2nc(NCc3ccco3)c3ccccc3n2)cc1`, for which the Potency is 23.1 µM (active).
`O=C(NCc1ccccc1)C(=O)NCC(c1ccco1)S(=O)(=O)c1ccc(Cl)cc1` (stereo not drawn): the “activity change, negative = cytotoxicity” value was -23.4% (inactive).
Same read-out and setting: then `N#Cc1ccc(-c2nc3c(Cl)cc(C(F)(F)F)cn3c2Cc2ccccc2C(F)(F)F)cc1`, with -4.42% (inactive).
Regarding `CN(C)c1nc(N)nc(CSc2ccccn2)n1`, the “activity change, negative = cytotoxicity” value was -15% (inactive).
Still for that read-out and setting: then `CN(C)C(=O)c1cccc(-c2cnc3c(NC=O)cc(-c4ccc(C(=O)N5CCOCC5)cc4)cn23)c1`, with 1.7% (inactive); and `Cc1cccc(N(CC(O)CN(C)C)S(=O)(=O)c2ccccc2)c1` (stereo not drawn), with -14.7% (inactive).
On to `COc1ccccc1-n1c(SCC(=O)Nc2ccc(Cl)cc2)nc(O)c(Cc2ccccc2)c1=O`, for which the “activity change, negative = cytotoxicity” value was 6.89% (inactive).
For `CC(=O)NC1=NN(C(C)=O)C(C)(c2ccc(Cl)s2)S1` (stereo not drawn), the Potency was 5.8 µM (active).
Regarding `COc1ccc(-c2csc(N3CCN(Cc4ccc5c(c4)OCO5)CC3)n2)cc1`, the Potency is 13 µM (active).
As to `CNC(=S)N/N=C/c1cn(Cc2ccc(C)cc2)c2ccccc12`, the Potency is 16.4 µM (active).
Regarding `Cc1ccc(C)c(NC(=S)NNC(=O)c2csc(C)c2)c1`, the Potency is 18.4 µM (active).
With `CCN(Cc1cc2cc(C)ccc2[nH]c1=O)S(=O)(=O)c1ccccc1`, the Potency was 3.66 µM (active).
As to `COc1cc2c(cc1OC)C(Cc1cc(OC)c(OC)cc1[N+](=O)[O-])=NCC2`, the Potency was 9.2 µM (active).
Turning to `O=C1N(Cc2ccccc2)c2ccc(Cl)cc2C1(O)c1c[nH]c2ccccc12` (stereo not drawn), the “activity change, negative = cytotoxicity” value is 15.1% (inactive).
On the same count and under the same terms, then `COc1cccc(C(=O)NC2(C(F)(F)F)C(=O)Nc3c2c(=O)[nH]c(=O)n3-c2ccc(C)cc2)c1` (stereo not drawn), with -11.3% (inactive).
Regarding `OCCNc1ncnc2oc(-c3ccco3)c(-c3ccco3)c12`, the “activity change, negative = cytotoxicity” value was -18.6% (inactive).
Consider `O=[N+]([O-])c1ccc(S(=O)(=O)N2CCN(c3nc(-c4ccccc4)nc4ccccc34)CC2)cc1`, for which the “activity change, negative = cytotoxicity” value is 0% (inactive).
Still for that read-out and setting: the same measure for `CCOC(=O)c1cc(-c2ccccc2)n(-c2cccc(C(=O)Nc3cc(OC)cc(OC)c3)c2)c1C`: 17.9% (inactive).
Take `CSc1nc2ccc(S(=O)(=O)N3CCc4ccccc43)cc2s1`: the Potency is 3.66 µM (active).
As to `CCOC(=O)[C@]12CCC=C1N(Cc1cccc3ccccc13)C(=O)[C@H](CC(=O)NCc1cccc(C(F)(F)F)c1)C2`, the Potency is 20.6 µM (active).
For `CC(=O)Cn1cnc2c(cnn2-c2ccccc2)c1=O`, the “activity change, negative = cytotoxicity” value is 2.75% (inactive).
For the compound `CN(C(=O)COC(=O)CNC(=O)C12CC3CC(CC(C3)C1)C2)c1ccccc1`, the “activity change, negative = cytotoxicity” value is -4.54% (inactive).
As for `Cc1ccccc1Cn1nc(C)c(NC(=O)c2cc(-c3ccc(F)cc3)on2)c1C`, the “activity change, negative = cytotoxicity” value was -2.23% (inactive).
Consider `Cc1cccc(NC(=O)c2ccc([N+](=O)[O-])o2)c1`, for which the Potency is 18.4 µM (active).
In the case of `Nc1nc(N)c(N=O)c(N)n1`, the “activity change, negative = cytotoxicity” value is 0.0458% (inactive).
In the case of `COC(=O)c1ccccc1NC(=O)Cn1c(=O)cc(C)c2c(C)nn(-c3cccc(Cl)c3C)c21`, the “activity change, negative = cytotoxicity” value is 3.13% (inactive).
Same read-out and setting: then `CCN(CC)C(=O)C1=C(C)N(Cc2ccc(F)cc2)C(=O)C(CC(=O)NCc2cccc3ccccc23)C1` (stereo not drawn), with -7.48% (inactive); and `Cc1ccccc1S(=O)(=O)NC(=O)C1(C)CCN1C(=O)C1(c2ccc(Cl)cc2)CC1` (stereo not drawn), with 19.1% (inactive); and `CCS(=O)(=O)N1CCCC(C(=O)NCc2ccc(C)cc2)C1` (stereo not drawn), with 9.47% (inactive).
Same read-out and setting: the same measure for `C/C=C/c1ccc(OCC(=O)OCC(=O)Nc2c(C)nn(-c3ccccc3)c2C)c(OC)c1`: 4.6% (inactive).
`CCCCn1nnnc1C1(C)CCC(=O)N1Cc1ccc(OC)c(OC)c1` (stereo not drawn): the “activity change, negative = cytotoxicity” value was -7.85% (inactive).
With `C[C@@H]1NC(=O)[C@@]2(C)[C@@H](c3ccccc3)[C@H]3COc4ccccc4[C@@H]3N2C1=O`, the “activity change, negative = cytotoxicity” value is 0% (inactive).
The same measure, in the same setting: then `COc1cccc(Cn2cc(/C=N/NC(=O)c3cc(O)cc(O)c3)c3ccccc32)c1`, with -23.7% (inactive); and `O=C(NC1CCN(Cc2ccccc2)CC1)c1cc(Br)c(Br)[nH]1`, with -26.5% (inactive).
Same read-out and setting: then `COc1ccccc1CC(=O)Nc1ccc(F)cc1F`, with 0.422% (inactive); and `Cc1cc(-c2csc(N)n2)c(C)n1Cc1ccccc1`, with -1.04% (inactive).
On the same count and under the same terms, the same measure for `CN(C)c1ccc(/C=C/c2c3ccccc3nc3ccccc23)cc1`: 2.13% (inactive).
Consider `CN(C)c1ccc(/C=N/NC(=O)c2ccc(Cn3cc(Br)cn3)o2)cc1`, for which the “activity change, negative = cytotoxicity” value was -5.79% (inactive).
On the same count and under the same terms, then `C/C(=N\NC(=O)COc1c(C)cccc1C)c1cccs1`, with -15.3% (inactive); and `Cc1nn(CC(=O)N/N=C/c2ccc(F)cc2)c(C)c1[N+](=O)[O-]`, with 18.1% (inactive); and `CC1(C)CN(Cc2cccnc2)C(=O)[C@H]1CC(=O)Nc1ccc(Br)cc1`, with -10.6% (inactive).
Still for that read-out and setting: then `COc1cccc(NC(=O)Nc2ccc3c(c2)N(C)C(=O)c2ccccc2S3)c1`, with -27% (inactive).
Regarding `COCCCNC(NC(=O)c1ccc(OC)cc1)C(Cl)(Cl)Cl` (stereo not drawn), the “activity change, negative = cytotoxicity” value was -0.612% (inactive).
For `CCCNC(=O)C1(C)CCCN(C(=O)c2oc3ccccc3c2C)C1` (stereo not drawn), the “activity change, negative = cytotoxicity” value is 2.13% (inactive).
Same read-out and setting: then `COc1cc(C(=O)NCCc2csc3nc(-c4ccccc4C)nn23)cc(OC)c1OC`, with 5.16% (inactive); and `COc1cccc(CNC(=O)CCC(=O)N2CC3CCCN3c3ccccc32)c1` (stereo not drawn), with 21.6% (inactive).
Same read-out and setting: the same measure for `O=C(Nc1ccccc1Br)c1cc(CN2CCCC2)on1`: -8.6% (inactive); for `C[C@@H]1CN([C@H](C)CO)C(=O)c2cc(-c3ccc(F)cc3)cnc2O[C@H]1CN(C)C(=O)c1ccc(F)cc1`: 8.9% (inactive).
In the case of `COC(=O)c1ccc(C2C(C(=O)Nc3ccccc3)=C(C)Nc3nc4ccccc4n32)cc1` (stereo not drawn), the “activity change, negative = cytotoxicity” value was -5.17% (inactive).
Same read-out and setting: the same measure for `O=C(Nc1ccccn1)c1sc2ccc([N+](=O)[O-])cc2c1Cl`: -9.59% (inactive).
Still for that read-out and setting: the same measure for `Cc1nccn1-c1ccc(NC(=O)[C@H]2O[C@@H](n3cnc4c(N)ncnc43)[C@H](O)[C@@H]2O)cc1`: -10.6% (inactive); for `COc1ccc(C(=O)C(C)OC(=O)c2cccc(S(=O)(=O)Nc3c(C)n(C)n(-c4ccccc4)c3=O)c2)cc1` (stereo not drawn): 0% (inactive).
